High-throughput results (PubChem)
PTAP TSG101 blk – blocks PTAP/TSG101 interaction to inhibit HIV-1 budding; Q99816; Fluorescence polarization, FITC-PTAP peptide / Tsg101 binding; Potency, µM (doses to about 115 µM), usual class: inhibitors; 340,000 tested, under 10 active; AID 493005; active = well fitted inhibition curve with a large enough effect in the main read-out, with a control signal flat, not every such curve was filed as active; inconclusive = small, poorly fitted or top-dose-only effect, or effect the other way, or a change in a side signal; inactive = no such curve, though single readings can be large or run the other way
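Compounds were pin-transferred onto Tsg101 binding domain (10 uM final) in HEPES pH 7.5 buffer, then FITC-PTAP peptide was added at 50 nM final. After 20 min at RT, polarization reported peptide displacement across a qHTS concentration series.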
TRPV1 agonist – activates the human vanilloid receptor TRPV1. activation, % at 8.33 µM. Q8NER1. 0.19% of 320,000 active. TRPV1-expressing cells, Fluo-8 calcium influx, agonist mode. AID 540275; in the data active = activation above about 80%; inconclusive = between about 30% and that limit
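Fluo-8 calcium influx in TRPV1-expressing cells, kinetic read (ex 480/em 520 nm). Compound added and read 3 min for agonist activity, followed by capsaicin at EC20 final and 2 min further read for enhancement.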
A-T KAP1 phos – candidate therapy for ataxia-telangiectasia; 0.19% of 320,000 active; F2112 A-T fibroblasts, KAP-1 phosphorylation AlphaLISA; neocarzinostatin DNA damage 30 min before lysis; Potency, µM (series often up to 57.5 µM), actives largely listed as activators; AID 485349; also: nearly all actives have a fitted effect of over 45% in size
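ATM-like activity read as KAP-1 phosphorylation via AlphaLISA donor/acceptor antibody pairs after lysis and 6 hr at 25C. Cells were ATM-null patient fibroblasts (F2112, hTERT), dosed 60 min, then exposed to the DSB inducer NCS for 30 min.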
S-ASM inh – blocks human secretory acid sphingomyelinase; placental ASM, HMU-PC fluorogenic substrate, 60 min; Potency, µM (doses to about 57.5 µM), actives largely listed as inhibitors; 0.006% of 340,000 active; AID 504937
Target sequence (P17405 47-631 limits assumed): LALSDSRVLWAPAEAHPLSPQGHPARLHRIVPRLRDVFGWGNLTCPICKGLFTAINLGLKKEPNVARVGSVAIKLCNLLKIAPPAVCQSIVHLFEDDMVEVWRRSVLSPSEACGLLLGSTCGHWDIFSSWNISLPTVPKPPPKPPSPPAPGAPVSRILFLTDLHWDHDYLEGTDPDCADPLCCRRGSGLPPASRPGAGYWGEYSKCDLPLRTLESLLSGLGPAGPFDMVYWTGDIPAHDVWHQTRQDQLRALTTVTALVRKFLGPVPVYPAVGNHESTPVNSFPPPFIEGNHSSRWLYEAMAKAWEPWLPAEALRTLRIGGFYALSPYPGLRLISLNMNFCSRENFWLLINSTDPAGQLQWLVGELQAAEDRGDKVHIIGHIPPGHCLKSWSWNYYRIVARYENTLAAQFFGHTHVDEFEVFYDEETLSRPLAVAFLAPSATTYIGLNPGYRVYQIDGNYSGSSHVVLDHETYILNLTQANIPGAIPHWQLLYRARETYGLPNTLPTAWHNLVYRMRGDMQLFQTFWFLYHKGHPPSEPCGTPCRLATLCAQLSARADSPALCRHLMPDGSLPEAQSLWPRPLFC
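Fluorogenic HMU-PC substrate (9 uM final) is turned over by placental ASM in 60 min at 37 C after a 10 min compound preincubation. Reaction ended by alkaline stop (pH 10), with fluorescence read at 386/447 nm.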
TRPV1 potentiator – potentiators of human vanilloid receptor 1 (TRPV1); TRPV1-expressing cells, Fluo-8 calcium influx, capsaicin EC20 potentiation; 0.02% of 320,000 active; AID 540277; potentiation, % at 8.33 µM; Q8NER1; in the data active = potentiation above about 80%; inconclusive = between about 30% and that limit
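Fluo-8 calcium influx in TRPV1-expressing cells, kinetic read (ex 480/em 520 nm). Compound added and read 3 min for agonist activity, followed by capsaicin at EC20 final and 2 min further read for enhancement.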
Hits are given with their value; - = inactive; ? = inconclusive; . = no result shown; [ ] = another dose, or the depositor's remark. A selection: hits, their analogues and other compounds. The true share with any hit is near 0.37%. Unless noted, calls follow the shape of the dose curve; as a rule, active = well fitted curve in the direction sought with a large enough effect; inconclusive = small, poorly fitted or top-dose-only effect, or another doubt; inactive = no such curve, though single readings can be large; an effect the other way counts as inactive or inconclusive.

SMILES	PTAP TSG101 blk	TRPV1 agonist	A-T KAP1 phos	S-ASM inh	TRPV1 potentiator
CCCCCCc1cc2cc(S(=O)(=O)c3ccc(F)cc3)c(=O)oc2cc1O	-	-	28.2µM	-	-
COc1ccc(-n2c(=S)[nH]c3cc(C(=O)N4CCN(c5ccccc5)CC4)ccc3c2=O)cc1	-	-	-	-	-
O=C(Nc1ccc(Cl)cc1)N1CCOCC1	-	?	-	-	-
Cn1c2cc(Br)sc2c2cnn(Cc3c(F)cccc3F)c(=O)c21	.	.	-	.	.
COc1ccc(N2CCN(C(=O)CSc3ncn[nH]3)CC2)cc1	-	-	-	-	-
O=C1NC(=Nc2ccc(F)cc2)CS1	-	-	-	-	-
CC(=O)Nc1ccc(NC2=C(Cl)C(=O)c3ccccc3C2=O)cc1	-	-	3.2µM	-	-
CCOC(=O)N1CCN(C(=O)CCc2nc3sc4c(c3c(=O)[nH]2)CCCC4)CC1	-	-	10µM	-	-
CCN(CC)c1ccc(/C=C/C(=O)c2ccc(Br)cc2)cc1	?	123	-	-	-
CC(C)n1c(N2CCN(C(=O)Nc3ccc(Cl)cc3)CC2)nc2ccccc21	-	82	-	-	-
Cc1onc(-c2ccccc2)c1C(=O)NN1CCOCC1	-	.	-	-	.
Cc1ccc(Nc2nc(-c3cccnc3)nc3ccccc23)cc1	-	95.1	-	-	-
C=Cc1c(C)c2cc3[nH]c(cc4nc(cc5nc(cc1[nH]2)C(C)=C5CCC(=O)O)C(CCC(=O)O)=C4C)c(C)c3C=C	-	-	31.6µM	-	-
CCN(CC)c1ccc2c(C)cc(=O)oc2c1	-	?	32µM	-	-
COc1ccc(NC(=O)C2CCN(S(=O)(=O)c3c(C)noc3/C=C/c3cccs3)CC2)cc1Cl	.	-	.	.	-
CCOc1ccc(NC(=S)NC(=O)Cc2ccccc2)cc1	-	87	-	-	-
Cc1cc(C)cc(NC(=O)c2ccc(S(=O)(=O)C(F)F)cc2)c1	-	?	-	-	-
O=C(c1ccccc1)N1CCN(C(=O)c2ccccc2)c2ccccc21	-	.	.	-	.
Cc1ccc(C(=O)NCCc2c[nH]c3ccccc23)c(C)c1	-	-	25.1µM	-	-
OC(c1cc(-c2ccc(C(F)(F)F)cc2)nc(C(F)(F)F)c1)C1CCCCN1 (stereo not drawn)	-	-	39.8µM	-	-
CC(C)C[C@H](NC(=O)c1[nH]cnc1C(=O)Nc1ccccc1)C(=O)OC(C)(C)C	-	?	31.6µM	-	-
C=C1CCN([C@@H](C)C(=O)OCc2cccc(C)c2)S(=O)(=O)c2ccccc21	-	-	-	-	-
Cc1cccc(C2=NN(c3ccc(Br)cc3)[C@@H](C(=O)N3CCOC3=O)[C@@H]2c2ccc(F)cc2)c1	-	-	17.8µM	-	-
COc1ccc(CCNc2nc(-c3cccnc3)nc3ccccc23)cc1OC	-	86.0	-	-	-
N#Cc1ccc2c(c1)C[C@]1(CCCCN3C(=O)c4ccccc4C3=O)Oc3c(c(=O)oc4ccccc34)C2O1	.	-	-[11.5 µM]	.	-
SMILES	PTAP TSG101 blk	TRPV1 agonist	A-T KAP1 phos	S-ASM inh	TRPV1 potentiator
N#Cc1ccc(NC(=S)NC(=O)CCc2ccc(S(=O)(=O)N3CCOCC3)cc2)cc1	-	-	-	-	-
Cn1nc(CC(=O)Nc2ccc3c(c2)OCCO3)c2ccccc2c1=O	-	-	-	-	81.2
CCN(CCCNS(=O)(=O)c1ccc2c(c1)CCN2C(C)=O)c1cccc(C)c1	-	.	-	-	.
COc1ccc2sc(-c3ccc(SC)cc3)c(C#CC(C)(C)O)c2c1	-	-	?	-	-
CCc1ccc(NC(=O)N(Cc2c[nH]c3ccccc23)C2CCCCCC2)cc1	.	?	.	.	-
CC1CCC(NC(=O)COC(=O)c2cccnc2Cl)CC1 (stereo not drawn)	-	-	-	-	-
C/C(=N\Nc1ccc2nncn2n1)c1ccc(Cl)s1	-	114.8	-	-	-
O=C(O)c1ccc(S(=O)(=O)N[C@@H](Cc2ccc(O)cc2)C(=O)O)cc1	.	.	-	.	.
